Results as given in PubChem BioAssay (NCI).
Compounds without any hit were thinned out: in the full panel of roughly 83,000, 20% have a hit.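 For each line, cells grew in 96-well plates with the test compound present at a single concentration for 48 hours.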 Calls of active or inactive are those of the source.

The molecules below were run on CCRF-CEM leukemia (assay: NCI-60 one-dose screen, 48 h (100 = growth as untreated, 0 = no growth, -100 = all killed)). Conditions: 10 µM unless noted.
Procedure: Growth inhibition of the CCRF-CEM human tumor cell line is measured as a screen for anti-cancer activity. Cells are grown in 96 well plates and exposed to the test compound for 48 hours. Compounds are tested at a single concentration, which is 10^-5 M for most compounds. The reported endpoint is percent growth (GI% or GIPRCNT), where numbers from 0 - 100% represent growth inhibition, and numbers from -100% - 0 represent cell death. For example, a value of 40 represents 60% growth inhibition. A value of 0 means no net growth occurred over the course of the experiment. A value of -40 indicates 40% of cells at the beginning of the experiment died by the end of the experiment. A value of -100 means all cells are dead at the end of the experiment.
NCI-60 Human Tumor Cell Lines Screen was performed using the standard one-dose NCI protocol, which is described in more detail at https://dtp.cancer.gov/discovery_development/nci-60/default.htm.
Compounds with GIPRCNT values below 10 were considered active. Activity score was based on GIPRCNT using the following formula: […]
Score is 0 for GIPRCNT values of 100 or above, 50 for GIPRCNT values of 0, and 100 for GIPRCNT values of -100.

Row | SMILES | growth
1 | C=C1C(=O)O[C@H]2[C@H]1CC/C(Cn1cc(Cn3ccc4ccccc43)nn1)=C\CC[C@@]1(C)O[C@@H]21 | -18.6% (active)
2 | CCOc1ccc(Nc2nc(-c3c(C)nc4ncccn34)cs2)cc1 | -4.93% (active)
3 | O=C(CN1CCN(c2cc3c(cc2F)c(=O)c(C(=O)O)cn3C2CC2)CC1)Nc1nc(-c2ccccc2)cs1 | 79.1% (inactive)
4 | CCN(CC)CC(C)(C)C(=O)/C=C/c1ccccc1 | 9.36% (active)
5 | CCCCCn1cnc2c(=S)nc[nH]c21 | 97.1% (inactive)
6 | O=C(/C=C/c1cccc(Br)c1)c1ccccc1 | 86.2% (inactive)
7 | CCOC(=O)c1ccc2c(c1)nc(/C=C/c1ccc(Cl)cc1)n2-c1cc(C(C)(C)C)[nH]n1 | 13.5% (inactive)
8 | N=S(=O)(NC(=O)c1ccc(Cl)cc1Cl)c1ccc(Br)s1 (stereo not given) | 87.2% (inactive)
9 | Oc1ccccc1N=Cc1c(O)ccc2ccccc12 | 32.5% (inactive)
10 | CCCCNc1ccc2c3c1cccc3c(=O)n1c3ccccc3nc21 | 75% (inactive)
11 | COc1ccc(-n2c(C)nc3c(c(C)nn3-c3ccccc3)c2=O)cc1 | 8.6% (active)
12 | COC1/C=C\OC2(C)Oc3c(C)c(O)c4c(O)c(c(CN(C)CCO)c(O)c4c3C2=O)NC(=O)/C(C)=C\C=C/C(C)C(O)C(C)C(O)C(C)C(OC(C)=O)C1C (stereo not given) | 98.3% (inactive)
13 | COc1ccc(-c2cc(=O)[nH]c3c(OC)c4ccccc4c(OC)c23)cc1 | 10.8% (inactive)
14 | CN1CCN(Cc2ccc(NC(=O)c3[nH]ncc3Nc3ncnc4[nH]ccc34)cc2)CC1 | 4.71% (active)
15 | COc1ccc(C2c3ccc4ccccc4c3Oc3ncnc(N)c32)cc1 (stereo not given) | 89.2% (inactive)
16 | Cc1ccc2c(c1)C(=O)c1c-2c(OCCCN(C)C)nc2ccccc12 | 19.3% (inactive)
17 | OCCNCCNc1c2ccccc2nc2ccccc12 | 65.4% (inactive)
18 | OC(c1cccc(C(F)(F)F)c1)c1cnccc1NC1CCCCCC1 (stereo not given) | 30.5% (inactive)
19 | CCN(CC)Cc1cc(Nc2c3ccccc3nc3cc(Cl)ccc23)ccc1O | -11.9% (active)
20 | O=C(CO[N+](=O)[O-])Nc1ccc(C(=O)/C=C/c2ccc3c(c2)OCO3)cc1 | 70% (inactive)

Row | SMILES | growth
21 | COc1cccc(/C=C2/C(=O)N(Cc3ccco3)SC2=S)c1OC | 68.3% (inactive)
22 | COc1cccc(-n2cc(-c3nc(Nc4cc(C)[nH]n4)c4ccccc4n3)nn2)c1 | 32.6% (inactive)
23 | CCCCCCCCCCCCCCCC(=O)OCC1OC(n2cnc3c(=S)nc(N)[nH]c32)C(OC(=O)CCCCCCCCCCCCCCC)C1OC(=O)CCCCCCCCCCCCCCC (stereo not given) | 15.9% (inactive)
24 | CCNS(=O)(=O)c1ncnc2nc[nH]c12 | 91.1% (inactive)
25 | Cc1nc2sc(C(=O)Nc3cccc4c3OCCO4)c(N)c2cc1C(C)O (stereo not given) | 19.3% (inactive)
26 | O=C1CC(c2nc3ccccc3s2)CN1C1CCCCC1 (stereo not given) | 100% (inactive)
27 | COc1ccc(Cl)cc1Nc1nc(C(F)(F)F)ccc1C(=O)N/N=C/c1cccnc1 | 13% (inactive)
28 | C=C1CC2(OC1=O)C(=O)N(CCCCCCCCCCCCN1C(=O)C3(CC(=C)C(=O)O3)c3ccccc31)c1ccccc12 (stereo not given) | 4.77% (active)
29 | COc1ccc(C/C(C)=C(\c2ccc(OCCN3CCCCCC3)cc2)c2ccc(OC(=O)C3CCCCC3)cc2)cc1 | 49.7% (inactive)
30 | NS(=O)(=O)N(c1cc(C(F)(F)F)cc(C(F)(F)F)c1)C1CCN(Cc2ccc(F)cc2)CC1 | 64% (inactive)
31 | O=c1[nH]c(-c2ccccn2)nc2sc3c(c12)CCCCC3 | 26.7% (inactive)
32 | C=C1C(=O)O[C@H]2[C@H]1CC/C(Cn1cc(Cn3ccc4cc(Cl)ccc43)nn1)=C\CC[C@@]1(C)O[C@@H]21 | -27.1% (active)
33 | Brc1cccc(-c2nc(-c3ccc4c(c3)OCCO4)co2)c1 | 51.6% [25 µM] (inactive)
34 | CN1CCN(Cc2ccc(NC(=O)c3[nH]ncc3Nc3ncnc4sccc34)cc2)CC1 | 8.16% (active)
35 | Cc1ccc(Nc2c(C(N)=O)cnc3ccc(-c4csc(N)n4)cc23)cc1 | 104% (inactive)
36 | O=c1c2cccc3c(Nc4c(F)cccc4F)ccc(c32)c2nc3ccccc3n12 | 72.5% (inactive)
37 | CN1/C(=C\C=C\C2=[N+](C)c3ccccc3C2(C)C)C(C)(C)c2ccccc21 | 7.62% (active)
38 | CCOC(=O)C(CC)n1c(=O)c2cc(OC)c(OC)cc2c2cnc3[nH]ccc3c21 (stereo not given) | 81.1% (inactive)
39 | Nc1ccc(Nc2nccc(-c3ccc4ccccc4c3)n2)cc1 | 27.3% (inactive)
40 | O=C(CCCCN1CCOCC1)Nc1ccc(Cn2nnc3c2C(=O)c2nnn(Cc4ccc(NC(=O)CCCCN5CCOCC5)cc4)c2C3=O)cc1 | -1.29% (active)
